For 68 compounds, Potency results are on record in PubChem BioAssay AID686978 (National Center for Advancing Translational Sciences (NCATS), 2013).

The structures appear in SMILES notation. Hit rate of the full screen: of about 420,000 compounds, about 64,000 (15%) were called active. About 27% were inconclusive and are not listed. Calls follow the shape of the dose curve; as a rule, active = well fitted inhibition curve with a large enough effect; inconclusive = small, poorly fitted or top-dose-only effect; inactive = flat fitted curve, though single readings scatter. These entries were drawn from the full list. Entries that show only a call come without a potency.
Potency is read from the fitted curve at half-maximal effect.

The nature of the test: qHTS for Inhibitors of human tyrosyl-DNA phosphodiesterase 1 (TDP1): qHTS in cells in absence of CPT. Also: nearly all actives have a fitted effect of over 55% in size. Particulars: DT40 Tdp1-/- hTDP1 cells, no CPT, ATP luminescence, 48 h; activity change, negative = growth inhibition: at 46.2 µM (top of the series). The gist of the method:
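Camptothecin absent (DMSO only). Human TDP1-complemented DT40 knockout cells, 400 cells/well, 37 °C for minimum 48 hr; ATP measured via CellTiter-Glo, 30 min dark incubation, luminescence.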
In general terms: qHTS replaces the single test concentration by a dilution series.
As to `Cc1cc(C)c2c(NC(=O)C3CC3)nn(C)c2n1`, the Potency result was “inactive”.

On to `O=C(Nc1ccc(N2C(=O)c3cccc4cccc(c34)C2=O)cc1)c1ccc(N2CCCCC2)c([N+](=O)[O-])c1`, for which the Potency was 7.31 µM (active).

For `COc1ccc2c(c1OC)C(=O)N(c1ncn[nH]1)C2`, the Potency result was “inactive”.

For the compound `COc1cc(OC)cc(C(=O)N[C@H](C(=O)Nc2nc3ccccc3[nH]2)C(C)C)c1`, the Potency is 2.59 µM (active).

`COc1ccccc1NC(=O)C1=C(C)Nc2ncnn2C1c1sccc1C` (stereo not drawn): the Potency result was “inactive”.

For `CCc1nnc(NC(=O)C2CCCN2S(=O)(=O)c2ccccc2)s1` (stereo not drawn), the Potency entry is “inactive”.

For the compound `COC(=O)c1sc(NC(=S)NC(=O)c2ccc(C)cc2)nc1C`, the Potency result is “inactive”.

With `NC(=O)CSc1nnc(-c2cccc(S(=O)(=O)N3CCOCC3)c2)o1`, the Potency result is “inactive”.

For the compound `CCc1ccc(CNC(=O)C2CCN(c3nnc(C)c4c(C)n(-c5ccc(C)cc5)nc34)CC2)cc1`, the Potency is 5.17 µM (active).

`COc1cc2c(cc1OC)[C@@H](Cc1cc(OC)c(OC)c(OC)c1)[N+](C)(CCCOC(=O)CC/C=C/CCC(=O)OCCC[N+]1(C)CCc3cc(OC)c(OC)cc3[C@H]1Cc1cc(OC)c(OC)c(OC)c1)CC2` (stereo partly drawn): the Potency entry is “inactive”.

As to `CCOC(=O)c1ccc(Nc2cc(C)nc3nc(C)nn23)cc1`, the Potency entry is “inactive”.

In the case of `Cc1ccc(S(=O)(=O)N(c2cccc(C)c2)C2CCS(=O)(=O)C2)cc1` (stereo not drawn), the Potency result was “inactive”.

As to `CCCN(CCC)C(=O)C1CCCN(c2ncnc3c2nc2n3CCCCC2)C1` (stereo not drawn), the Potency is 20.6 µM (active).

As for `Cc1cc(-c2n[nH]c(=S)n2/N=C/C(Br)=C/c2ccccc2)n[nH]1`, the Potency was 2.06 µM (active).

On to `Cc1cc(C)cc(OCC(=O)Nc2ccc(S(=O)(=O)Nc3ccccn3)cc2)c1`, for which the Potency entry is “inactive”.

Turning to `COc1ccc(C(=O)N(C)CC(O)c2ccccc2)cc1OC1CCN(C(C)=O)CC1` (stereo not drawn), the Potency result was “inactive”.

Regarding `O=C(Nc1cccnc1Cl)c1cc(-c2ccccc2O)on1`, the Potency result was “inactive”.

For `CCc1c(SCCC(=O)O)nc2ccccc2c1C`, the Potency result is “inactive”.

On to `CCCCCc1ccc(-c2cn(Cc3ccc4ccccc4c3)nn2)cc1`, for which the Potency result is “inactive”.

On to `COc1ccc(C(C#N)N2N=C(C)CC2(C)C)cc1` (stereo not drawn), for which the Potency result is “inactive”.

Regarding `CCOc1ccc(CN(Cc2ccco2)C(c2cccs2)c2nnnn2C(C)(C)C)cc1` (stereo not drawn), the Potency was 16.4 µM (active).

For `CN(C)c1ccc(/C=c2\[nH]c(=O)/c(=C/c3ccc(N(C)C)cc3)[nH]c2=O)cc1`, the Potency entry is “inactive”.

`O=C(Nc1ccc(-c2ccc3nncn3n2)cc1)C1CCCCC1`: the Potency was 16.4 µM (active).

As for `CCOC(=O)[C@]12CCCC=C1N(CCC1=CCCCC1)C(=O)[C@H](CC(=O)N1CCSCC1)C2`, the Potency is 16.4 µM (active).

Take `Cc1ccc(NC(=O)CCC(=O)c2ccc(Br)cc2)cc1`: the Potency entry was “inactive”.

With `CCOC(=O)c1cnc(-c2ccccc2)nc1Oc1ccc(C)cc1`, the Potency entry was “inactive”.

On to `CCCOc1cccc(C(=O)NCCCNC(=O)c2cccnc2)c1`, for which the Potency result is “inactive”.

Take `Cc1cc(S(=O)(=O)Nc2ccc(C(=O)NCC(c3ccco3)N3CCCC3)cc2)ccc1F` (stereo not drawn): the Potency result is “inactive”.

For `CSc1ccccc1C(=O)OCC(=O)N1CCN(C(C)=O)CC1`, the Potency entry was “inactive”.

Consider `COc1ccc(C2(O)C(=O)Nc3ccccc32)cc1` (stereo not drawn), for which the Potency entry is “inactive”.

Regarding `COc1cccc(-n2c(=S)sc3c(=O)n(-c4ccccc4C)c(SCC(=O)O)nc32)c1`, the Potency result is “inactive”.

In the case of `CCC1CCCCN1C(=O)Cn1c(=O)n(CCCCCC(=O)NCc2ccccc2)c(=O)c2sccc21` (stereo not drawn), the Potency was 13 µM (active).

In the case of `CC(=O)CCS(=O)(=O)c1ccc(C)c(C)c1`, the Potency is 29.1 µM (active).

Turning to `CCOC(=O)C1CCN(CC(=O)Nc2ccc(OC)c(S(=O)(=O)N3CCCCC3)c2)CC1`, the Potency result is “inactive”.

In the case of `CC1CC(=NNC(=O)C2COc3ccccc3O2)CC(C)(C)C1` (stereo not drawn), the Potency entry was “inactive”.

Take `CCOC(=O)c1c(C)oc2nc(C)nc(N(CC(C)C)CC(C)C)c12`: the Potency was 16.4 µM (active).

As for `S=C(Nc1cccnc1)Nc1ccccn1`, the Potency entry was “inactive”.

As to `CC(=O)c1ccc(S(=O)(=O)N2CCC(Oc3ccc(-n4cnnn4)cc3)CC2)cc1`, the Potency result was “inactive”.

With `N#Cc1cccc(OC(=O)c2ccc3c(=O)n4c(nc3c2)CCC4)c1`, the Potency result is “inactive”.

With `CCCn1c(N)c(N(CCOC)C(=O)C2CCCC2)c(=O)[nH]c1=O`, the Potency result was “inactive”.

For `CC1(Cc2cccc(C#N)c2)C(=O)Nc2ccc(-c3cccc(C(F)(F)F)c3)cc21` (stereo not drawn), the Potency is 20.6 µM (active).

Consider `CCN(CC(=O)Nc1c(F)cccc1F)C(=O)c1ccc(Sc2nncn2C)c([N+](=O)[O-])c1`, for which the Potency result is “inactive”.

For `Cc1cccc(NC(=O)/C(=C\c2ccco2)NC(=O)c2ccccc2)c1`, the Potency result is “inactive”.

On to `Cc1ccc(OCC(=O)NNC(=S)NCc2ccccc2)cc1`, for which the Potency result is “inactive”.

Regarding `NC(=O)c1ccccc1N=Cc1ccc2ccccc2c1`, the Potency is 16.4 µM (active).

For `COc1ccc(CCNCc2c(C(=O)O)c(C)n(Cc3cccc(C)c3)c2C)cc1OC`, the Potency result is “inactive”.

Turning to `CCc1ccccc1NC(=O)CCOc1ccccc1`, the Potency entry is “inactive”.

On to `Oc1[nH]c2ccccc2c1N=Nc1c(F)c(F)c(F)c(F)c1F`, for which the Potency is 13 µM (active).

As for `O=C(CN1CCCCCC1)NCCN1C(=O)S/C(=C\c2ccccc2Cl)C1=O`, the Potency result is “inactive”.

Regarding `Cc1nc(SCC(=O)c2ccccc2)c([N+](=O)[O-])[nH]1`, the Potency result is “inactive”.

For the compound `O=C(CNC(=O)[C@@H]1Cc2ccccc2CN1)NC1CCCCC1`, the Potency result is “inactive”.

Turning to `CSCCC(NC(=O)c1ccc(Cl)cc1Cl)C(=O)NNC(=O)c1csc(N2CCOCC2)n1` (stereo not drawn), the Potency result was “inactive”.

As for `O=C(Nc1cccc(Cl)c1)c1csnn1`, the Potency result is “inactive”.

In the case of `O=C(COC(=O)COc1cc(Cl)c(Cl)cc1Cl)NC1CC1`, the Potency entry was “inactive”.

For `CC(NC(=O)COc1ccccc1)C(=O)NC1=NCCS1` (stereo not drawn), the Potency result is “inactive”.

Take `COc1ccccc1NC(=O)C1=C(C)Nc2nc(SCC(=O)c3ccc(C)cc3)nn2C1c1ccccc1C` (stereo not drawn): the Potency entry is “inactive”.

For the compound `CCOC(=O)CN1C(C(=O)c2ccccc2)=C(OC(=O)C(C)(C)C)c2ccccc2S1(=O)=O`, the Potency was 14.6 µM (active).

Turning to `CCOc1ccc(N(CC(=O)NCC2CCCO2)S(=O)(=O)c2ccc(C)cc2)cc1` (stereo not drawn), the Potency result is “inactive”.

As to `COc1ccc(/C=N/Nc2ccccc2C(=O)O)cc1`, the Potency entry is “inactive”.

For the compound `Cc1ccc(CNC(=O)CN2CCN(Cc3ccc(Cl)cc3)C2=O)cc1`, the Potency result is “inactive”.

In the case of `CCCCn1c(N)c(N(CCOC)C(=O)c2cccc(S(=O)(=O)N3CCCCC3)c2)c(=O)[nH]c1=O`, the Potency entry was “inactive”.

Consider `Cc1ccc(S(=O)(=O)N2CCOCC2)cc1C(=O)NCc1ccc(F)cc1`, for which the Potency result is “inactive”.

As for `CN1CCN(c2ccncc2S(=O)(=O)N2CCCC2)CC1`, the Potency entry is “inactive”.

With `CCOC(=O)C1CCN(C(=O)COc2cc(C)c(Br)c(C)c2)CC1`, the Potency result was “inactive”.

As for `Cc1nc2ccccc2cc1OCc1ccc(F)cc1`, the Potency is 11.6 µM (active).

Turning to `Cc1ccc(CCNC(=O)c2ccc3c(c2)nc2n3CCC(C)C2)cc1` (stereo not drawn), the Potency result was “inactive”.

For `COc1ccc(-n2c(O)c(C=NCC(c3ccco3)N3CCCC3)c3ccccc3c2=O)cc1OC` (stereo not drawn), the Potency entry is “inactive”.

With `COCCN(CCOC)S(=O)(=O)NC[C@H]1O[C@@H](n2cnc3c(N)ncnc32)[C@H](O)[C@@H]1O`, the Potency result was “inactive”.
